# IL1B secr inh = qHTS for Inhibitors of Inflammasome Signaling: IL-1-beta AlphaLISA Primary Screen; THP-1 LPS/ATP IL-1B secretion, AlphaLISA, 16 h; stronger effect = lower value; activity change, % at 57.5 µM; 360,000 tested, 4.7% active; AID 743279, 2014; in the data active = activity change below about -50%; inconclusive = mostly about -30% to -49%
#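 THP-1 cells pretreated 1 hr with compounds (up to 57.5 uM final), then stimulated with LPS (250 ng/mL final) plus ATP (1.25 mM final); secreted IL-1B measured by AlphaLISA after 16 hr, decreased signal indicating inhibition.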
# DT40 TDP1 no CPT = qHTS for Inhibitors of human tyrosyl-DNA phosphodiesterase 1 (TDP1): qHTS in cells in absence of CPT. Potency, µM (top dose mostly 46.2 µM), without a hit: at the top dose activity change, negative = growth inhibition, usual class: inhibitors. DT40 Tdp1-/- hTDP1 cells, no CPT, ATP luminescence, 48 h. AID 686978, 2013. 420,000 tested, 15% active; also: potency is read from the fitted curve at half-maximal effect; nearly all actives have a fitted effect of over 55% in size
#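 Readout: luminescence from CellTiter-Glo after 30 min in the dark at RT. Cells: DT40 Tdp1-/- with stable hTDP1, 400/well. Exposure: compounds alone, ≥48 hr, 37 °C.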
# HT1080NT lethal = qHTS for induction of synthetic lethality in tumor cells producing 2HG: qHTS for the HT-1080-NT fibrosarcoma cell line; HT-1080-NT fibrosarcoma viability, CellTiter-Glo ATP luminescence, 48 h; Potency, µM (doses to about 46.1 µM), inactives show top-dose activity, negative = less viability, actives largely listed as cytotoxic; 360,000 tested, 1.6% active;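 also: NT is the 2HG producing partner of a matched IDH1 knockdown line; potency is read from the fitted curve at half-maximal effect; 0% = DMSO-treated cells and -100% = media-only wells without cells; nearly all actives have a fitted effect of over 55% in size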
#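 A 48-hour cytotoxicity screen used HT-1080-NT cells plated 2 hours before compound delivery. ATP-based CellTiter-Glo luminescence measured viability, normalized to DMSO and no-cell controls.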
# HT1080 IDH1KD tx = qHTS for induction of synthetic lethality in tumor cells producing 2HG: qHTS for the HT-1080-IDH1KD cell line. AID 686971, 2013. HT-1080 IDH1 knockdown viability, ATP luminescence, 48 h. 360,000 tested, 2% active. Potency, µM (doses to about 46.1 µM), inactives show at the top dose activity, negative = toxicity, most hits filed as cytotoxic;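 also: potency is read from the fitted curve at half-maximal effect; 0% = DMSO wells and -100% = cell-free medium wells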
#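 IDH1KD HT-1080 cells, 750/well, RPMI + 5% FBS; compound pinned after 2 h settling; 48 h, 37 °C; CellTiter-Glo luminescence; % activity normalised to DMSO and no-cell wells; curves fitted, classed by r2 and efficacy.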
# DT40 TDP1 CPT = qHTS for Inhibitors of human tyrosyl-DNA phosphodiesterase 1 (TDP1): qHTS in cells in presence of CPT; chicken DT40 Tdp1-/-;hTDP1 cells + 20 nM CPT, ATP luminescence, 48 h; Potency, µM (doses to about 46.2 µM), for inactives: top-dose activity change, negative = growth inhibition, hits mostly inhibitors; 420,000 tested, 12% active; AID 686979, 2013; also: potency is read from the fitted curve at half-maximal effect; nearly all actives have a fitted effect of over 55% in size
#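 Chicken DT40 Tdp1-/- cells complemented with human TDP1, 400 cells/well, exposed to compounds plus 20 nM camptothecin for at least 48 h at 37 C; viability read as ATP content by CellTiter-Glo luminescence.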
# Starred values were filed as active, the others as inactive; u = inconclusive; x = no result shown. Sampled rows, rich in hits. Any-hit rate of the full collection: about 19%. Unless noted, calls follow the shape of the dose curve; as a rule, active = well fitted curve in the direction sought with a large enough effect; inconclusive = small, poorly fitted or top-dose-only effect, or another doubt; inactive = no such curve, though single readings can be large; an effect the other way counts as inactive or inconclusive. Unless noted, % is scaled to controls: 0 for no effect and ±100 for the full control effect.
SMILES,IL1B secr inh,DT40 TDP1 no CPT,HT1080NT lethal,HT1080 IDH1KD tx,DT40 TDP1 CPT
Cc1ccc(OCc2ccc(C(=O)O)o2)c([N+](=O)[O-])c1,15,-15%,16%,12%,-15%
CSc1ccc(NC(=O)C2(C)CCN2C(=O)c2ccccc2CCc2ccccc2)cc1 (configuration not stated),-7,u,1%,-9%,u
CN(Cc1ccc(Cl)cc1Cl)C(=O)C1CSC2(C)CCC(=O)N12 (configuration not stated),4,16µM*,-15%,-14%,13µM*
CN(C)c1ccc(C(=O)/C=C/c2ccco2)cc1,-101*,u,18%,21%,15µM*
Cc1onc(-c2ccccc2)c1C(=O)OCCOc1ccccc1F,-23,u,-19%,-11%,u
Cc1cc(C)n2c(SCC(=O)Nc3cc(S(=O)(=O)N(C)C)ccc3C)nnc2n1,30,-16%,7%,8%,-5%
COc1ccc(C2CC(c3cccc(C)c3)n3nc(N)nc3N2)cc1 (configuration not stated),-11,-3%,14%,-5%,u
CCn1c(C(=O)N2CCCC(C(=O)N3CCN(c4cc(C)ccc4C)CC3)C2)cc2sccc21 (configuration not stated),x,13µM*,x,x,u
Cc1cc(N)ccc1NC(=O)CN1CCOCC1,0,5%,1%,7%,3%
Cn1c(=O)c2c3c(sc2n2c(SCC(N)=O)nnc12)CC(C(C)(C)C)CC3 (configuration not stated),-1,u,u,u,23µM*
